Measured values from PubChem BioAssay AID504652 (National Center for Advancing Translational Sciences (NCATS), 2011).
In all, about 360,000 compounds went through this assay and about 11,000 (3.1%) were called active. For the sample, actives were picked, then their nearest neighbours and some compounds at random. A number with no mark means an inactive call. Cut-off read from the data, not from the text of the source: active = activity change below about -30%; inactive = the rest.

Biological target: D(1A) dopamine receptor (Homo sapiens) (UniProt P21728)
Sequence (P21728 whole entry, looked up): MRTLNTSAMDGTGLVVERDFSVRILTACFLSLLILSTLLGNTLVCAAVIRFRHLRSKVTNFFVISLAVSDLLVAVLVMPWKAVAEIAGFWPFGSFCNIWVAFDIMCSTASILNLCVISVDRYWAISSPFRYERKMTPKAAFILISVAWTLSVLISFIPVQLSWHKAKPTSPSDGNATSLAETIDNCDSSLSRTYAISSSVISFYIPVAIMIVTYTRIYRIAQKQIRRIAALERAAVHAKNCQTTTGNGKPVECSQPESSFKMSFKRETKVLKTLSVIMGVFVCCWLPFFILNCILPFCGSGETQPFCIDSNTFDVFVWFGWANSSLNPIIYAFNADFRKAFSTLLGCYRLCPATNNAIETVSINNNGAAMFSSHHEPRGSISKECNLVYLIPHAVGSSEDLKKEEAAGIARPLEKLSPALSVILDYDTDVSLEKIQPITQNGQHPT
Experiment: Antagonist of Human D 1 Dopamine Receptor: qHTS
Details: HEK293 TREx D1 cells, calcium flux, dopamine EC80; at 10 µM; active compounds read low
Procedure, shortened: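 HEK293 T-REx cells expressing inducible, force-coupled D1 receptor; no-wash Ca dye, 30–90 min RT. Cmpd → 180 s read at 1 Hz → EC80 DA → 180 s read.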
% is set by controls: 0 for no effect and ±100 for the full control effect.

| Structure (SMILES) | activity change, negative = inhibition |
| --- | --- |
| CCC(=O)N1CCc2cc(S(=O)(=O)NC(Cc3ccccc3)C(=O)NCc3ccc(C)cc3)ccc21 (stereo not given) | 20.6% |
| COC(=O)c1ccc(Oc2nc(NC(C)C)nc(SC)n2)cc1 | -9.38% |
| COc1ccc(-c2cc(C(=O)NCc3cc(OC)c(OC)c(OC)c3)[nH]n2)cc1 | -10.2% |
| Cc1ccc(S(=O)(=O)N2CCN(C)CC2)cc1 | 0.986% |
| O=CN1CCN(C(=O)c2ccc(Br)o2)CC1 | -36.1% (active) |
| COc1ccc(-c2nc(C)c(CCNC(=O)c3ccc(C(F)(F)F)cc3)s2)cc1OC | -4.09% |
| COc1ccc(CNC(=O)c2cc3c(=O)[nH]c4ccc(C)cc4c3s2)c(OC)c1 | 1.68% |
| O=C1C=C(c2cccc(Cl)c2)C[C@@H](c2ccc(F)cc2)C1 | -32% (active) |
| CCSc1ccccc1C(=O)Nc1ccc2c(c1)OCO2 | 10% |
| COc1ccccc1C(=O)OCC(=O)NCCNC(=O)COC(=O)c1ccccc1OC | 9.27% |
| O=C(Nc1ccc2c(c1)OCCO2)c1ccoc1 | 15.7% |
| COc1cccc2c1cc1c(=O)n(CC(=O)N3CCN(c4ccccc4)CC3)nc(C)n12 | -3.55% |
| Cc1ccc2[nH]c(=O)c(CN(CCCN(C)C)C(=O)Nc3cccc(Cl)c3)cc2c1 | -39.7% (active) |
| COC(=O)COc1cccc2c(=O)n(CC(=O)NCCc3ccc(OC)c(OC)c3)ccc12 | 19.9% |
| COC(=O)/C=C\C(=O)Nc1cccc([N+](=O)[O-])c1 | 16.7% |
| Cn1c(C(=O)Nc2cccc(C(F)(F)F)c2)cc2c(=O)n3ccccc3nc21 | -9.44% |
| COc1ccc(CNC(=O)c2cc3c(=O)[nH]c4ccccc4c3s2)cc1 | -33.6% (active) |
| CCOC(=O)c1ccc(NC(=O)CCn2cnnn2)cc1 | 14.2% |
| CC(C)c1ccc(NS(=O)(=O)c2ccc3[nH]cc(C(=O)NC4CCCC4)c(=O)c3c2)cc1 | 19.6% |
| Cc1ccc(-c2onc(C)c2C)cc1S(=O)(=O)Nc1ccccn1 | -4.41% |
| O=C(Nc1ccncc1)c1ccccc1[N+](=O)[O-] | -0.321% |
| O=C(COc1ccc(Cl)cc1)Nc1ccc(-c2nc3cc(Cl)ccc3o2)c(O)c1 | 3.9% |
| Cc1ccc(NC(=O)OCCNC(=O)c2ccncc2)cc1 | -26.6% |

| Structure (SMILES) | activity change, negative = inhibition |
| --- | --- |
| COc1ccc(Cn2c(=O)c3oc4ccccc4c3n(CC(=O)Nc3ccc(F)cc3F)c2=O)cc1 | -7.86% |
| O=C(CSc1ncc(CO)n1Cc1ccc(Cl)cc1)NCc1ccc(F)cc1 | -8.7% |
| O=C(NCCOc1cccnc1)c1ccc(OC2CCN(Cc3ccccn3)CC2)cc1 | -0.574% |
| CCOc1ccc(NC(=O)c2c(NC(=O)Cc3ccccc3)sc3c2CCC(C)C3)cc1 (stereo not given) | 11.2% |
| Cc1ccc(N=C2NC(=O)/C(=C/C=C/c3ccco3)S2)cc1C | -15.5% |
| O=S(=O)(Nc1cc(S(=O)(=O)N2CCOCC2)ccc1N1CCCC1)c1cccs1 | -6.97% |
| Cc1ccc(S(=O)(=O)NCc2nc3nc(C)cc(C)n3n2)cc1 | -1.58% |
| CCCN1CCN(CCCNC(=O)Cn2nc(CC)n3c(cc4occc43)c2=O)CC1 | -17.4% |
| CCC(=O)N1CCc2cc(S(=O)(=O)NC(C(=O)Nc3ccc(C(C)=O)cc3)C(C)C)ccc21 (stereo not given) | -1.32% |
| COc1ccc(N2C(=O)CSC23C(=O)N(Cc2cccc(F)c2)c2ccccc23)cc1Cl (stereo not given) | -0.577% |
| CCCNC(=O)c1ccc(N2CCC3(CC2)CC(c2ccc(Cl)cc2)=NO3)c([N+](=O)[O-])c1 | -31.3% (active) |
| Cc1nn(C)c(C)c1NS(=O)(=O)c1ccc(OC(F)(F)F)cc1 | -90.7% (active) |
| COc1ccc(CN2CCCC(N3CCc4ccccc4C3)C2)c(O)c1 (stereo not given) | -0.568% |
| CCOC(=O)c1ccc(NC(=O)c2ncn(-c3ccccc3)n2)cc1 | -18.3% |
| CCN(CC)c1ccc(NC(=O)CN2CCN(CC(=O)Nc3ccc(Cl)cc3)CC2)cc1 | 7.6% |
| CCOC(=O)CC1COCCN1C(=O)c1cc(COc2ccc(F)c(F)c2)on1 (stereo not given) | -41% (active) |
| Cc1ccc(-c2noc(CSc3nnc(-c4ccc(Cl)cc4)n3C)n2)cc1 | 0.344% |
| CCOC(=O)c1cc2c(=O)n3ccccc3nc2n(CC2CCCO2)c1=NC(=O)c1ccccc1Br (stereo not given) | 4.67% |
| Cc1ccc(OCC(=O)OCc2cc(=O)n3nc(C4CC4)sc3n2)cc1C | 5.56% |
| O=C(Nc1ccccc1)OCc1cc(-c2ccc(Cl)cc2)on1 | -32.2% (active) |
| Cc1cccc(OCC(O)Cn2c(=N)n(CCN3CCOCC3)c3ccccc32)c1 (stereo not given) | -8.76% |
| NC(=O)c1ccc(Nc2ccc3c(c2)CCC3)c([N+](=O)[O-])c1 | -48.2% (active) |
